The values that follow come from PubChem BioAssay (Tox21).

The target in assay [1] is Thyrotropin-releasing hormone receptor (Homo sapiens) (UniProt P34981). Description: qHTS assay to identify small molecule agonists of the thyrotropin-releasing hormone receptor (TRHR) signaling pathway (AID 1346891; calls by dose curve;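 note: HEK293 cells expressing TRHR with calcium dye readout; series mostly up to about 58 µM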). The essentials: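 Agonist-mode calcium mobilisation screen: TRHR-transfected HEK293 cells cultured overnight (18 h), dye-loaded for 2 h at 37 °C, exposed to compounds, and monitored by fluorescence for 3 min.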
Sequence of Thyrotropin-releasing hormone receptor (Homo sapiens) (P34981 whole entry, looked up): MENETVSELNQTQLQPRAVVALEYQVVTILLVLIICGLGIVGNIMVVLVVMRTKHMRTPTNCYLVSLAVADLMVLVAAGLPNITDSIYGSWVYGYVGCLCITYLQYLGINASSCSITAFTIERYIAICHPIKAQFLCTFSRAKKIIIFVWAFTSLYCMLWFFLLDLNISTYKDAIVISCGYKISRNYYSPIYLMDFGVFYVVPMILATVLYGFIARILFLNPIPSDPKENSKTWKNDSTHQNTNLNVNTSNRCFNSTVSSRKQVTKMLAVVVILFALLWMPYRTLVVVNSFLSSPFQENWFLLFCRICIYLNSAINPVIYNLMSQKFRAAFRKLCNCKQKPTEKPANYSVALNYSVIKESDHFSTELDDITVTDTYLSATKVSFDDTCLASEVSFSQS
On the technique in general: Quantitative high-throughput screening tests each substance at several concentrations.

Assay [2] in a line: Human pregnane X receptor (PXR) small molecule agonists, qHTS cell viability counter screen (AID 1346977). Note: nearly all actives have a fitted effect of over 50% in size. Note: potency is the fitted concentration of half-maximal effect. Put shortly:
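Measures live-cell protease fluorescence (CellTiter-Fluor) in PXR-Luc HepG2 cells treated 24hr with compounds at 37C. Cells had 5hr to attach before pin transfer of DMSO solutions.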

Assay [3] can be described thus: Caspase-3/7 induction in HepG2 cells by small molecules, qHTS assay (AID 1346978). Note: nearly all actives have a fitted effect of over 15% in size. Put shortly: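 Caspase-3/7 induction was measured by Caspase-Glo 3/7 luminescence (30 min, room temperature) after a 17 hr compound exposure of wild-type HepG2 cells seeded at 2,000 per well and pre-incubated 5 hr.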
Assay [4] can be described thus: Caspase-3/7 induction in CHO-K1 cells by small molecules, qHTS cell viability counter screen (AID 1346979). Note: nearly all actives have a fitted effect of over 35% in size. Note: potency is the fitted concentration of half-maximal effect. The essentials: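 In the same wells as the caspase read, viability of compound-treated wild-type CHO-K1 cells was assessed using CellTiter-Fluor, added after 16hr at 37C and measured by fluorescence following 1hr further incubation.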
The nature of assay [5]: Caspase-3/7 induction in CHO-K1 cells by small molecules, qHTS assay (AID 1346980). Note: nearly all actives have a fitted effect of over 15% in size. Put shortly:
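Luminescent Caspase-Glo 3/7 read (30min, room temperature) quantified apoptosis induction. Cells were wild-type CHO-K1, treated with compound for 17hr at 37 C and 5% CO2.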

Assay [6] in a line: Caspase-3/7 induction in HepG2 cells by small molecules, qHTS cell viability counter screen (AID 1346981). Note: nearly all actives have a fitted effect of over 30% in size. Note: potency is the fitted concentration of half-maximal effect. Put shortly: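 In this quantitative HTS counter screen, compounds delivered in DMSO were left on unmodified HepG2 cells for 16 hr at 37 C. Viability was then determined fluorometrically with CellTiter-Fluor, in parallel with caspase-3/7 induction in the same wells.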
The target of assay [7] is Nuclear receptor subfamily 1 group I member 2 (Homo sapiens) (UniProt O75469). Description: Human pregnane X receptor (PXR) small molecule agonists, qHTS assay (AID 1346982). Note: nearly all actives have a fitted effect of over 35% in size. Note: potency is the fitted concentration of half-maximal effect. Put shortly: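 Reporter HepG2 cells expressing PXR-Luc are cultured in charcoal-stripped FBS (5%), treated with compounds for 24 hr at 37 C, and assayed by ONE-Glo luminescence after 30 min at room temperature.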
Sequence of Nuclear receptor subfamily 1 group I member 2 (Homo sapiens) (O75469 whole entry, looked up): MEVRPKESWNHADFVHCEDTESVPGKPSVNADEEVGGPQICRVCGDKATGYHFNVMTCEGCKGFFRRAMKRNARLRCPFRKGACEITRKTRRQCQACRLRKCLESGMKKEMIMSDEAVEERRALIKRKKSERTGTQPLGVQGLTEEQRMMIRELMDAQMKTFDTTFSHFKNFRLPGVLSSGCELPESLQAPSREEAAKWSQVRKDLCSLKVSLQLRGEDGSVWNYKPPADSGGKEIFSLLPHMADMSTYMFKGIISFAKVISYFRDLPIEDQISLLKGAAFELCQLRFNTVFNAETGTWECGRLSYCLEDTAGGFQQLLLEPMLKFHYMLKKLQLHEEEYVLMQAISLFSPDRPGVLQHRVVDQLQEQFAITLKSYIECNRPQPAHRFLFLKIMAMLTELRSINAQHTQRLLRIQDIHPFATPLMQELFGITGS

The target of assay [8] is Cytochrome P450 2D6 (Homo sapiens) (UniProt P10635). The experiment in a line: Cytochrome P450 Family 2 Subfamily D Member 6 (CYP2D6) small molecule antagonists: luciferase reporter qHTS assay (AID 1671196). Note: nearly all actives have a fitted effect of over 50% in size. Note: potency is the fitted concentration of half-maximal effect. The essentials: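 Test chemicals meet CYP2D6 plus proluciferin substrate (10 min, RT); NADPH regenerating solution then drives turnover for 1 h. Detection reagent halts the reaction; luminescence measured after 20 min.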
Sequence of Cytochrome P450 2D6 (Homo sapiens) (P10635 whole entry, looked up): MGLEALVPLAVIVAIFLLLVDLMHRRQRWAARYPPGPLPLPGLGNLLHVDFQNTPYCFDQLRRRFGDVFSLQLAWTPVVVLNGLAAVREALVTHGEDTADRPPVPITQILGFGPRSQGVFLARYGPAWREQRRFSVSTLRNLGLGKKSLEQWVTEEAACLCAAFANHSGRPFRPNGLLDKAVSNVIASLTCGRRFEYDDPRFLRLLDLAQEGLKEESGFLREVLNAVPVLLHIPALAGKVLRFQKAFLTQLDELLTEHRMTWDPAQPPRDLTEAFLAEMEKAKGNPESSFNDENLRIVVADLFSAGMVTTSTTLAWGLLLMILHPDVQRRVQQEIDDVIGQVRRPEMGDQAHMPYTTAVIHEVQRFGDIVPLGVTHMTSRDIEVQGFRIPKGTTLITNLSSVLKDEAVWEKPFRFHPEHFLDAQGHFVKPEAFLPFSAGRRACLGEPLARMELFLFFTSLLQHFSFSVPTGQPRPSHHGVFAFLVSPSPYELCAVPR

Assay [9] deals with Cytochrome P450 2C19 (Homo sapiens) (UniProt P33261). Description: Cytochrome P450 Family 2 Subfamily C Member 19 (CYP2C19) small molecule antagonists: luciferase reporter qHTS assay (AID 1671197). Note: nearly all actives have a fitted effect of over 65% in size. Note: potency is the fitted concentration of half-maximal effect. Put shortly: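 CYP2C19 P450-Glo, 1536-well qHTS. Cpd + enzyme/proluciferin substrate 10 min RT; + NADPH regen, 37C 1 h; stop with luciferin detection reagent, 20 min RT, luminescence (RLU). Pos ctrl ketoconazole.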
Sequence of Cytochrome P450 2C19 (Homo sapiens) (P33261 whole entry, looked up): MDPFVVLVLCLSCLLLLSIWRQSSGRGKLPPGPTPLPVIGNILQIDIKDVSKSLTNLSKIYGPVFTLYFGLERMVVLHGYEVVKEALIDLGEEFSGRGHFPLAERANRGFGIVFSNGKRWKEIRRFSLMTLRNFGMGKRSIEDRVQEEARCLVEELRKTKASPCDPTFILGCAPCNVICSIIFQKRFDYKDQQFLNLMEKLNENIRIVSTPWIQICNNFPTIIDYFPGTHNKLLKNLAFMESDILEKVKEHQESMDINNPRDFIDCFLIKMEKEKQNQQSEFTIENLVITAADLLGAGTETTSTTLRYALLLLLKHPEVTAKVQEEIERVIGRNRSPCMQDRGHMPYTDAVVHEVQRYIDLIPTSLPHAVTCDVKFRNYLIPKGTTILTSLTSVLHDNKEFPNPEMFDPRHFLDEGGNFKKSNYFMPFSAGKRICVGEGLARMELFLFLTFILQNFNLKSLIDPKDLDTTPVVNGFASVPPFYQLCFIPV

The target of assay [10] is Cytochrome P450 1A2 (Homo sapiens) (UniProt P05177). Description: Cytochrome P450 Family 1 Subfamily A Member 2 (CYP1A2) small molecule antagonists: luciferase reporter qHTS assay (AID 1671199). Note: nearly all actives have a fitted effect of over 50% in size. Note: potency is the fitted concentration of half-maximal effect. Put shortly: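 Steps: enzyme-substrate mix dispensed; test compounds and furafylline control pinned in; 10 min room temperature; NADPH regeneration solution added, 1 h; reaction stopped with luciferin detection reagent; luminescence read after 20 min.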
Sequence of Cytochrome P450 1A2 (Homo sapiens) (P05177 whole entry, looked up): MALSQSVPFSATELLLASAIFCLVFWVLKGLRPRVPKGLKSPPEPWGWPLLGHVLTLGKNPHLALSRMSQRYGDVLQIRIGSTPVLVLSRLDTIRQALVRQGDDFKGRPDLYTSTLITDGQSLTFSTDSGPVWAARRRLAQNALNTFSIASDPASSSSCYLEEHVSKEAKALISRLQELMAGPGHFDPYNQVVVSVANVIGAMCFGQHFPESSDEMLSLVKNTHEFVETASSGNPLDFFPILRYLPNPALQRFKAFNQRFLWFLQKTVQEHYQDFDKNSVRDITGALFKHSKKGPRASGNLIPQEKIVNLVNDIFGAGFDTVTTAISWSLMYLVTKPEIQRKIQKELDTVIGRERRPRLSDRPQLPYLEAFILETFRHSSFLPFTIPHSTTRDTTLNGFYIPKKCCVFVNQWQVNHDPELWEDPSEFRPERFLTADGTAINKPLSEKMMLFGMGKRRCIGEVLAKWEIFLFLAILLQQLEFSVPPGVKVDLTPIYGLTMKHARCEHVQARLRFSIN
For orientation: Reporter assays use an easily measured gene product as a stand-in for the process of interest.

Assay [11] has as its target Cytochrome P450 2C9 (Homo sapiens) (UniProt P11712). Description: Cytochrome P450 Family 2 Subfamily C Member 9 (CYP2C9) small molecule antagonists: luciferase reporter qHTS assay (AID 1671198). Note: nearly all actives have a fitted effect of over 50% in size. Note: potency is the fitted concentration of half-maximal effect. The essentials: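 Enzyme-substrate mix preincubated with compound 10 min at room temperature; reaction started with NADPH regeneration solution, 1 h 37C. Luminescent luciferin product read after 20 min detection reagent.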

Assay [12] addresses Voltage-gated inwardly rectifying potassium channel KCNH2 (Homo sapiens) (UniProt Q12809). Description: Human Ether-a-go-go-Related Gene (hERG) channel small molecule antagonists: fluorescence cell-based qHTS assay (AID 1671200). The essentials:
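Quantitative HTS in hERG-U2OS cells: thallium entry through the channel reports activity, read as continuous 480/540 nm fluorescence over 2 min after stimulus addition.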
A general note: hERG is a cardiac potassium channel; its block is linked to QT prolongation.

Assay [13] concerns the target Cytochrome P450 3A4 (Homo sapiens) (UniProt P08684). The experiment in a line: Cytochrome P450 Family 3 Subfamily A Member 4 (CYP3A4) small molecule antagonists: luciferase reporter qHTS assay (AID 1671201). Note: nearly all actives have a fitted effect of over 50% in size. Note: potency is the fitted concentration of half-maximal effect. The essentials:
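Inhibition of CYP3A4 is measured as loss of light: the enzyme converts a proluciferin substrate to luciferin, detected luminescently. Reaction ran 1 h at room temperature with NADPH regeneration after a 10 min compound preincubation.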

A number with no mark means an inactive call. Inconclusive results are not listed. Active and inactive are the calls of the source. Unless noted, calls come from the whole dose curve; as a rule, active = well fitted curve in the direction sought with a large enough effect in the repeat runs; inconclusive = weak or mixed curves; inactive = no such curve, though single readings can be large; an effect the other way counts as inactive or inconclusive.

Sequence of Cytochrome P450 2C9 (Homo sapiens) (P11712 whole entry, looked up): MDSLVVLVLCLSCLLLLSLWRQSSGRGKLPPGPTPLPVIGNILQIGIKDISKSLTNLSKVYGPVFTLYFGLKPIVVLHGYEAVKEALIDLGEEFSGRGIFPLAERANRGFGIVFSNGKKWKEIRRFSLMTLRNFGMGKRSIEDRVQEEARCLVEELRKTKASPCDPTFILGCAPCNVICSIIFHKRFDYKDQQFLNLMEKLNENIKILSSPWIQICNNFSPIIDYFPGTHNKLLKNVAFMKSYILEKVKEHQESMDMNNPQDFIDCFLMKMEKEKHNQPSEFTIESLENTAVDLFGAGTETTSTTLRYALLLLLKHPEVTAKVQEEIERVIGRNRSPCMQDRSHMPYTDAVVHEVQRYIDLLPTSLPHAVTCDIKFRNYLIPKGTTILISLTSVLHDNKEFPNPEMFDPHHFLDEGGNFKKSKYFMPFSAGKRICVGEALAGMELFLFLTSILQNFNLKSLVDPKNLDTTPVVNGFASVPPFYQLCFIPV
Sequence of Cytochrome P450 3A4 (Homo sapiens) (P08684 whole entry, looked up): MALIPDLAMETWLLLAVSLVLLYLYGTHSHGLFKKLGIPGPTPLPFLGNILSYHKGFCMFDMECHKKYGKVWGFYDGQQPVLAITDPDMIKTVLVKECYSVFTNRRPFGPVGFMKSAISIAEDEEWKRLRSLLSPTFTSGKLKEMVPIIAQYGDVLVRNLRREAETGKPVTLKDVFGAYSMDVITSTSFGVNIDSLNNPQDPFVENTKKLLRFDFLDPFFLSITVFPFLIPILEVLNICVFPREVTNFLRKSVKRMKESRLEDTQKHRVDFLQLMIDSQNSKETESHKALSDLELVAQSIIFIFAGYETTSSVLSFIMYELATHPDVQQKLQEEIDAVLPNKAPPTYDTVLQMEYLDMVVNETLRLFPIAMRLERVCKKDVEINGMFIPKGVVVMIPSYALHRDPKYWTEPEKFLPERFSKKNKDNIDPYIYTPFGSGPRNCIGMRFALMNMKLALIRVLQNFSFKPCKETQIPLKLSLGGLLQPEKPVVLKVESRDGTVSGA
Sequence of Voltage-gated inwardly rectifying potassium channel KCNH2 (Homo sapiens) (Q12809 whole entry, looked up): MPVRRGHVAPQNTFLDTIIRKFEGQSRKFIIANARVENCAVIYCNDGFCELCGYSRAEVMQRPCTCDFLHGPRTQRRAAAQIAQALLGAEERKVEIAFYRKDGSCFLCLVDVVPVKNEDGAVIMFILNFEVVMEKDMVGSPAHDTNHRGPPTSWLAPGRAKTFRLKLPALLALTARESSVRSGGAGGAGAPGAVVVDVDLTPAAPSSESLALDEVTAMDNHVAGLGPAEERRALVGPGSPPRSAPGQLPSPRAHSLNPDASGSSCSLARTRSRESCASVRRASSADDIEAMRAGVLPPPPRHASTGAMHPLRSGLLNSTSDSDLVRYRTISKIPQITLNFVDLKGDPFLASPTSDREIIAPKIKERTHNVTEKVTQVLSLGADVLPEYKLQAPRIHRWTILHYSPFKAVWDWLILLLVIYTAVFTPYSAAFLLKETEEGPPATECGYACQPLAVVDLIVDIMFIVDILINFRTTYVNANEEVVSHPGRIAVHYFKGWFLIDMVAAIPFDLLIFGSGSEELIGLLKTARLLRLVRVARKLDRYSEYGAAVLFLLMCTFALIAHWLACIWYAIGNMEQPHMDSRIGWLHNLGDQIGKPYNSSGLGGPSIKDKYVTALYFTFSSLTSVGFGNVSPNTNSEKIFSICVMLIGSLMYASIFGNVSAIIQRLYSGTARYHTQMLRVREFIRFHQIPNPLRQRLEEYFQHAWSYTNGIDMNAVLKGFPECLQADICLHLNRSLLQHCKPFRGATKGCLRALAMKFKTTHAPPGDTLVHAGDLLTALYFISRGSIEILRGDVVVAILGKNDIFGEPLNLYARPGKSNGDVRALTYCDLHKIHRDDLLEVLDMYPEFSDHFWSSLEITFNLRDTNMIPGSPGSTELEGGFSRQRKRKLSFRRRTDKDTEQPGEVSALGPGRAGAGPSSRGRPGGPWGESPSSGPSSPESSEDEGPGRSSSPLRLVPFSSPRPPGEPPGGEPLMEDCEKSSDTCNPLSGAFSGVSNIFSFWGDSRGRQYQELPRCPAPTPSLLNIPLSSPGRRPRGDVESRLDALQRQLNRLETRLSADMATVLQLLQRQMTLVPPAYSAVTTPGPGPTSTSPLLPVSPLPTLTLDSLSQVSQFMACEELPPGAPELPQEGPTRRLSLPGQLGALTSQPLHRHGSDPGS

As to `CC1CCC(C(C)CS)CC1S` (centres undefined), the compound was classed as inactive in assay [1] and in assay [5]. Further, the Potency result in assay [2], in [3], in assay [4], in [6], in assay [7] and in assay [8] was “inactive” throughout. The Potency entry in assay [9] and in [10] was “inactive” throughout.
On to `CCCCCCC(CO)CCCC` (centres undefined), for which the compound was called inactive in assay [1] and in assay [5]. Moreover, the Potency entry in [2], in assay [3], in assay [4], in assay [6], in assay [7] and in assay [8] was “inactive” throughout. The Potency entry in assay [9], in assay [11], in assay [10], in assay [12] and in assay [13] was “inactive” in each case.
On to `CC(C)(C)S`, for which the result in assay [1] and in [5] was inactive. The Potency result in [2], in assay [3], in assay [4], in [6], in [7] and in assay [12] was “inactive” each time. Moreover, the Potency in assay [8] is 7.34 µM (active); in assay [9] it was 41.3 µM (active).
On to `CC(=O)OCC(C)C`, for which the call in [1] and in assay [5] was inactive. Also, the Potency result in [2], in [3], in assay [4], in assay [6], in [7] and in assay [8] was “inactive” throughout. Moreover, the Potency result in assay [9], in assay [11], in assay [10], in [12] and in assay [13] was “inactive” each time.
In the case of `CCN(CC)c1cccc(O)c1`, the result in assay [1] and in assay [5] was inactive. The Potency result in assay [2], in assay [3], in assay [4], in [6] and in assay [12] was “inactive” throughout. The Potency is 35.1 µM (active) in assay [7]; 36.3 µM (active) in assay [8]; 5.13 µM (active) in [9]; 64.6 µM (active) in assay [10]; 20.4 µM (active) in assay [13].
On to `Cc1cccc(C)c1NC(=O)c1cc(S(N)(=O)=O)c(Cl)cc1O`, for which the outcome in assay [1] and in assay [5] was inactive. Further, the Potency entry in [2], in [3], in [4], in assay [6], in assay [7] and in assay [8] was “inactive” each time. For the same compound, the Potency entry in [9], in assay [10], in assay [12] and in assay [13] was “inactive” in each case.
On to `O=S(=O)(Cl)c1c(Cl)cccc1Cl`, for which the call in assay [1] and in [5] was inactive. The Potency result in assay [2], in assay [3], in assay [4], in assay [6], in assay [7] and in [9] was “inactive” in each case. Further, the Potency entry in [11], in assay [10], in [12] and in [13] was “inactive” throughout. Besides, the Potency in assay [8] is 25.1 µM (active).
Turning to `Nc1c(Cl)cc(Cl)cc1[N+](=O)[O-]`, the result in assay [1] and in [5] was inactive. Moreover, the Potency entry in [2], in [3], in assay [4], in [6], in assay [7] and in [8] was “inactive” each time. For the same compound, the Potency entry in [11], in assay [12] and in [13] was “inactive” throughout. For the same compound, the Potency in [10] was 5.64 µM (active).
Consider `O=C1NC(=O)c2cccc3cccc1c23`, for which the compound was called inactive in assay [1] and in assay [5]. The Potency result in assay [2], in [3], in assay [4], in [6], in assay [8] and in assay [11] was “inactive” throughout. Besides, the Potency result in [12] is “inactive”. In addition, the Potency in assay [7] is 12.2 µM (active); in assay [10], 3.17 µM (active).
For the compound `CCN(Cc1cccc(S(=O)(=O)O)c1)c1ccc(C(=C2C=CC(=[N+](CC)Cc3cccc(S(=O)(=O)O)c3)C=C2)c2ccccc2S(=O)(=O)[O-])cc1`, the compound was classed as inactive in assay [1] and in assay [5]. Further, the Potency in [2] is 17.3 µM (active); in assay [4], 17.3 µM (active); in [6] it was 17.3 µM (active); in assay [8] it was 17.9 µM (active); in assay [9] it was 17.9 µM (active); in [11], 11.3 µM (active). For the same compound, the results for the Potency in assay [10] and in assay [13] were 17.9 µM (active) and 14.2 µM (active), respectively. Also, the Potency entry in [3], in [7] and in assay [12] was “inactive” each time.
